An excerpt weighted towards active compounds, which were near 1.2% of everything screened.
Pol III holo inh – inhibitors of bacterial DNA polymerase III holoenzyme. Potency, µM (titrated, usually from 57.1 µM). actives 0.25% (n = 71,000). reconstituted DNA polymerase III holoenzyme replication, biochemical
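Reconstituted *E. coli* holoenzyme (0.35 nM Pol III, 1 nM beta, 154 nM SSB, 2 nM primase) was preincubated with compound for 15 min at RT. Synthesis on 1.4 nM ssM13Gori ran 35 min, then was stopped with PicoGreen/EDTA and read as dsDNA fluorescence.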
BRCT inh red – inhibitors of human BRCA1 BRCT-phosphoprotein interaction (red fluorophore); P38398; BRCT-phosphopeptide binding, red fluorescence polarization; Potency, µM (doses to about 76.9 µM), usual class: inhibitors; actives 0.03% (n = 75,000); AID 892
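Rhodamine-labelled pBACH1 10-mer (100 nM) bound to BRCT domain (100 nM) at pH 7.3; compounds incubated 12 min room temperature, polarization read. Free peptide defines full inhibition; unlabelled decapeptide titrated as control.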
ERK AVP inh – inhibitors of vasopressin-stimulated ERK signaling pathway; HEK293-V1b, vasopressin-stimulated pERK AlphaScreen; Potency, µM (top dose mostly 57.5 µM), usual class: inhibitors; actives 0.99% (n = 72,000); AID 995; also: nearly all actives have a fitted effect of over 55% in size
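qHTS, compounds titrated on V1b-expressing HEK293 cells. Preincubation 30 min at 37C, vasopressin 25 nM for 5 min, lysis 10 min, bead incubation 5 hr at room temperature.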
TsaE inh – displaces an ADP probe from E. coli YjeE (TsaE) | P0AF67 | Potency, µM | actives 0.05% (n = 71,000) | purified YjeE enzyme, qHTS inhibition assay | AID 605
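Purified YjeE (10 uM) with BODIPY Texas Red-labeled ADP probe (2 uM); compounds pin-transferred, 15 min at room temperature. Binding inhibition read as decreased fluorescence polarization; ADP titration as control.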
BRCT inh green – BRCA1 BRCT-phosphoprotein interaction inhibition; Potency, µM (top dose mostly 76.9 µM), most hits filed as inhibitors; P38398; actives 0.05% (n = 75,000); AID 875; BRCA1 BRCT-phosphopeptide binding, green fluorescence polarization
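Compounds were incubated for 12 min at room temperature with a complex of 100 nM fluorescein-tagged pBACH1 decapeptide and 250 nM His-tagged BRCT protein. Buffer was phosphate pH 7.3 with EDTA, DTT and Tween 20. Disruption of binding lowers the polarization signal.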
Large screens that a line does not name were inactive; ! = a repeat was not active. Calls follow the shape of the dose curve; as a rule, active = well fitted curve in the direction sought with a large enough effect; inconclusive = small, poorly fitted or top-dose-only effect, or another doubt; inactive = no such curve, though single readings can be large; an effect the other way counts as inactive or inconclusive.

Cc1cccc(N2CCc3c2nc2ccccc2c3N)c1	ERK AVP inh 25µM!
O=C1C=C2C(=CCOC2O)O1 (stereo not given)	ERK AVP inh 32µM (no result: Pol III holo inh, TsaE inh)
Cn1nc(-c2ccc(OCC(=O)N3CCN(Cc4ccccc4)CC3)cc2)c2ccccc2c1=O	ERK AVP inh 32µM
NC(N)=Nc1ccc2[nH]c3c(c2c1)C[C@]1(O)[C@@H]2Cc4ccc(O)c5c4[C@]1(CCN2CC1CC1)[C@H]3O5	ERK AVP inh inconclusive
COc1ccc(OC)c(C(O)C(C)N)c1 (stereo not given)	none (no result: Pol III holo inh, TsaE inh)
CC(C)C[C@H]1C(=O)N2CCC[C@@H]2[C@]2(O)O[C@](NC(=O)[C@H]3C=C4c5cccc6[nH]cc(c56)C[C@H]4N(C)C3)(C(C)C)C(=O)N12	none (no result: BRCT inh red, ERK AVP inh, BRCT inh green)
C[C@@H]1[C@H]2C=C[C@@H]1[C@@H](c1c3ccc(=O)c(O)c-3oc3c(O)c(O)ccc13)[C@@H]2C(=O)O	Pol III holo inh 0.13µM, BRCT inh red inconclusive, BRCT inh green inconclusive
C[C@H](N)[C@H](O)c1ccc(O)c(O)c1	Pol III holo inh 5µM
O=C1C=CC(=O)c2c1ccc1c2ccc2ccccc21	ERK AVP inh 13µM
c1ccc2c(c1)[nH]c1cnccc12	none (no result: Pol III holo inh, TsaE inh)
CC(C)N[C@@H](C)Cc1ccc(I)cc1	none
CC(C)n1cc2c3c(cccc31)[C@@H]1C[C@H](C(=O)O[C@@H](C)[C@H](C)O)CN(C)[C@H]1C2	ERK AVP inh inconclusive
O=c1ccc2cc(O[C@@H]3O[C@@H](CO)[C@@H](O)[C@@H](O)[C@H]3O)c(O)cc2o1	none (no result: BRCT inh red, ERK AVP inh, BRCT inh green)
Cc1c2ccncc2c(C)c2c1[nH]c1ccccc12	Pol III holo inh 7.9µM
CNc1ccc2oc(C[C@@H]3O[C@@]4(CC[C@H]3C)O[C@@H]([C@@H](C)C(=O)c3ccc[nH]3)[C@@H](C)C[C@H]4C)nc2c1C(=O)O	none (no result: BRCT inh red, ERK AVP inh, BRCT inh green)
CN(c1ccccc1)S(=O)(=O)c1cccc(C(=O)N2CCN(c3ccccn3)CC2)c1	ERK AVP inh 25µM
Cc1cc2c(C(C)C)c(O)c(O)c(C=O)c2c(O)c1-c1c(C)cc2c(C(C)C)c(O)c(O)c(C=O)c2c1O	ERK AVP inh 25µM!, TsaE inh 100µM!
Cc1ccnc(-n2c(C)nc3ccccc3c2=O)c1	none
O=C1C2CC=CCC2C(=O)N1SC(Cl)(Cl)Cl (stereo not given)	Pol III holo inh 40µM!, ERK AVP inh 16µM
Nc1c(C(=O)NCCN2CCOCC2)c2nc3ccccc3nc2n1Cc1ccco1	ERK AVP inh 16µM
COc1ccc(C[C@@H]2NC[C@H](O)[C@H]2OC(C)=O)cc1	none (no result: BRCT inh red, ERK AVP inh, BRCT inh green)
C[C@@H]1CC[C@@]2(OC1)O[C@H]1[C@@H](O)[C@H]3[C@@H]4CC[C@H]5C[C@@H](O[C@@H]6O[C@H](CO)[C@H](O[C@@H]7O[C@H](CO)[C@@H](O)[C@H](O[C@@H]8OC[C@@H](O)[C@H](O)[C@H]8O)[C@H]7O[C@@H]7O[C@H](CO)[C@@H](O)[C@H](O[C@@H]8O[C@H](CO)[C@@H](O)[C@H](O)[C@H]8O)[C@H]7O)[C@H](O)[C@H]6O)[C@H](O)C[C@]5(C)[C@H]4CC[C@]3(C)[C@H]1[C@@H]2C	ERK AVP inh 32µM
CO[C@H]1[C@H](O)[C@H](O[C@@H]2[C@H](Oc3cccc4c(O)c5c(=O)oc6ccc(C)c7c(=O)oc(c34)c5c67)O[C@@H](C)[C@H](O)[C@H]2O)O[C@@H](C)[C@@H]1O	Pol III holo inh 3.2µM
CC(C)Nc1ccc(Nc2ccccc2)cc1	TsaE inh 100µM
COC(=O)[C@@H]1C[C@@H]1[C@@H](NP(=O)(c1ccccc1)c1ccccc1)c1ccccc1	none (no result: BRCT inh red, ERK AVP inh, BRCT inh green)
C=C[C@@H]1CN2CC[C@@H]1C[C@H]2[C@H](O)c1ccnc2ccccc12	none (no result: BRCT inh red, ERK AVP inh, BRCT inh green)
CSC([N-]/N=C/c1cccc(C)n1)=[S]=[Cu].CS[C@H]([S-])[N-]/N=C/c1cccc(C)n1	ERK AVP inh inconclusive
C[C@@]12CCC[C@](C)(C(=O)O)[C@@H]1CCc1ccc(O)cc12	none (no result: BRCT inh red, ERK AVP inh, BRCT inh green)
COC(=O)[C@H](N)CCCN=C(N)N[N+](=O)[O-]	none
COC(=O)Nc1cccc(OC(=O)Nc2cccc(C)c2)c1	ERK AVP inh 32µM

Source: PubChem
